Data taken from the supplement of paper PMC10681739.
± gives the standard deviation of the averaged measurements. The full ranking holds about 4,100 sequences; the median of “arbitrary fluorescence units” is about 780, and the highest 2% start at about 22,000. The entries come from a sample that favours the highest values as a whole.

target: T1, ETS1 (UniProt P14921); experiment: ETS1 binding intensity (PBM fluorescence), ETS1 alone (arbitrary fluorescence units); higher = stronger binding; settings: ETS1 concentration 1 nM; RUNX1 concentration 0 nM
T1 sequence: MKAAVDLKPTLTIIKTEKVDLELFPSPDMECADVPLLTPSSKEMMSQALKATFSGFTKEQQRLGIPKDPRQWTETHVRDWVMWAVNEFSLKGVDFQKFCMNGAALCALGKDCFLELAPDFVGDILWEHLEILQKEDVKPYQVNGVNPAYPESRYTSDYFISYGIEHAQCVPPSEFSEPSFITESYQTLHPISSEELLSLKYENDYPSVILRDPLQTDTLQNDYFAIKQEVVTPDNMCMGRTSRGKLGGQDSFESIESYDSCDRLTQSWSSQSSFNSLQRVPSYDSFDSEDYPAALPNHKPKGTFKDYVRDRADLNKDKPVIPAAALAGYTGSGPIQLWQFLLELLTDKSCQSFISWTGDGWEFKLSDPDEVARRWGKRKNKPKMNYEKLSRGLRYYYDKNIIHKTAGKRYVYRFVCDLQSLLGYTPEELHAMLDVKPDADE
Experimental: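 gcPBM on 36-bp genomic-derived probes (partner site mutated) containing one ETS1 site and no RUNX1 site. Recombinant human ETS1 (1 nM) was incubated alone or with RUNX1 (25 nM) and detected by anti-ETS1 antibody fluorescence. Values are medians over 4 replicate spots (not normalised). The probes sit in constant array flanks that are not printed.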

Row | Sequence | ETS1 binding intensity
1 | AAACTACTTCCCCATATCATCTGTAGCTTGCACAAC | 1180
2 | CGGGACTTCCTGTCTTCCCTGTCGCGGAGCTCTGAA | 27000
3 | CAGGGATTCCGGCTGAGTGCGGCCCCCTCAGCCTCC | 606
4 | GGGCCCACATCCGGCGCGCGCAACAGCAGCCTACTG | 25800
5 | ATTACATCCGGGCTCCGCGACACGCCCGAACCCCAA | 25300
6 | GGTCTCTGCTTCCGGTCCTTGGGGTAGCACCTCTGT | 32000
7 | CTTATCAACTACCAAGAGACATTTCCCCTTTGTACT | 558
8 | CGGGCACGTCCTACGGCAGCAACGTCCGCCGCGCCG | 540
9 | GATGGGCTGGGGATGTGGCCTGTTTGCCGCTGGCGA | 361
10 | GTCCCCTCGGTGTCACAGCAATATCCGTTCTTTGAT | 1190
11 | TCAAGAAAACAGGAAACTCTCAAATCCAAGTTCTGA | 3280
12 | GGCTCTGCCGTCCGCTGACAGGAAGACGCTGACGAC | 973
13 | AACATCCTGTGTAAAGAGAATTGAATGTAGTTTTCT | 25200
14 | AGGACCGGAAGTGCCCGAGGGCGGCCGGAGAACGGT | 45500
15 | TTTAAGGTTCATGCTGTACTCAGAACATCCTGTTCT | 1150
16 | CCCGGCGGCTACTTTCGGTCACTTTCGCCGGAACCT | 444
17 | TAGGGGCTGAGGGTCCGGGCGGAAGTGGGGCAGGCG | 2500
18 | TGTTGACTCAGGAAGATGATGGCTGAGGGGGCTGCA | 509
19 | CTCCATTATTCCGGCCAGGTGCCCTTCTGGGATAAG | 670
20 | ACTTTGTCAGTGTAGTTTTCACATCCTGTCCTAGCT | 2870
21 | CGTGTCCACGGGGACCGAAAGTGGCGTCCGGCGCAA | 354
22 | CTCGTGTTTTGTAGCTGTGTTCTGTCCGGTCAGTTG | 502 ± 32
23 | GGAGGGGCTGGCCGGAAGTGAACCGAAGAGCACGCT | 16700
24 | CTTTTTGGTCTGCCAGGCACGGATTTCCGCCCACTC | 1270
25 | CTCGGCCAGGAAGCACTGAGCCACTTCGGCATCGCA | 591

Row | Sequence | ETS1 binding intensity
26 | GCGCCCCGCTTCCGGGGCCGCCCTAAACGGCGGCCG | 10100
27 | CTCCTGCTCACAGAAGCTCACTGTTTCCTGTCTAGC | 2690
28 | GCGCAAAGCCGGAAGGAGGGGTTTGGGGCTGGGGAG | 4130
29 | TGTCATCCCGGAAACTGATAACAAGACCTCGAGTCA | 4740
30 | GTGTCCTGTGCTCTCCTCTGCGCCACTTCCCTGCCT | 623
31 | GGTCCAGGAAGACGTCAAGGGCTTGGATTTGTAAAC | 437
32 | TTCACGCTCCGTAAGCTCGCTCCTTCCGGGACGCAG | 643
33 | GGACCGGAAGTAGGTTTCTACCCGAGCGCATTTTAC | 27600
34 | CGTTTCCTGTGGCTGCAGCTCTCCCCACGCACACAC | 23800
35 | GTGAGCTTCCCGGCGCGCGGGGGGCGGTGCGCCTTC | 797
36 | AGGCTCATTTCCTGTTTTCATGTAGTTTAGAGAAAA | 24300
37 | AGCTTCCTGTTTGGCCTTGCTGATGTCACCCCATTA | 27600
38 | TGGAGCTGTTACGGGGTCCGCGGGGAAGTCTTGGCA | 364
39 | GCCTGCGCTCTTTCCGGTAGCCAGAGCCTCGTCTAA | 8280
40 | TCCCTCCTCCGCTCAGACCCACTTCCTGTCTGCTTC | 8330
41 | GGCCTACGGGAGGGCCCGCCTTGGCTGCTTCCGCAG | 310
42 | CGATTCCGGATTGGTCCAATTCCAGCGCCGAAGCCC | 673
43 | GATGACTTCCTCAGTTCAGGGCTATGTACGGGGGAG | 4670
44 | TGAACTCCGCCCAGCGCGATCCGGAAGCCTAGCGCC | 443
45 | CTGCAGCGGGGATCCTTGGGGCCCTTCCGGTCGGTG | 2190
46 | CCTCTGCCCAACCCCAATTTTCCCTTCCTCCGCCTT | 543
47 | TCCCTCCTTCCGCTCTGGTTTTGGGGTTGCTTGCTG | 6220
48 | GTCGGAAGTGGCCGTGAGCCCAAGCCGAGGTCCCGG | 1130
49 | AGAAGTGCAGTGGAGGAGGGCCGGAACGGTGACTAT | 393
50 | CCCACCTCGGCCCACGCCGAGCGTGGCGGAACAGCT | 385

Row | Sequence | ETS1 binding intensity
51 | GCCACCTTACGACAGCTGTACAGAGCTTCCTTTAGC | 390
52 | TTCGCTCCCTGAATCGCGTCGCTTCCTGAGCCGCGC | 454
53 | ACTTGACTTCCTGTGGGGTGTCTGGTGTCTGCACTT | 11700
54 | AGCGCTTCCTGGCTCCGGCCCCGCCCCTGCAGTCGG | 6440
55 | CGGAGAGCTCGCGGCAATTCCGTTTCCCCGCCCTTT | 404
56 | GTCCTCTTCCTGTCCCCCAGGTGGGCATGTGATTTG | 6800
57 | ATGGAAAGGAAGTCGGTGGGAATCCGCCTCAGCGGT | 1590
58 | TGGTGCCAAACATCCGCTAGCCAGAGAAAAACCGAC | 6500
59 | CCGAGCGCATTTTACGTGGTGCTGCATTTCCGGTAG | 3930
60 | CTGCACTTCCGGTCAGGCGGTCGGGCTGAGGGGCCC | 36600
61 | AGGTACAACACCAGACGGTAGGCCAGGAAATCGCAG | 407
62 | GCACTCATTTCCTGTCCCCTGTAGTTTAAAGGTTTT | 19700
63 | CGTCCCCGAAAAGCCGCGGCAGAAACTTCCGGCGGT | 3130
64 | GCACTTCCGGAGCCGGGCGTCTACAGGCCGAGGCCA | 28500
65 | CTAAAGGCAGGGACTACAAACACTTCCTGTTTGTGT | 7710
66 | GCGGAGCTTGTAGGCCAGGAGGACTTCCGGGTGGGT | 2220
67 | GAGCCTGTTGCTTCCGGTTCAGAGCCCACGTGCTGG | 22200
68 | TTGGTGACCTCTTCCTGTCCGCTGGGGTGTTGTTAC | 3680
69 | TACCTACAGGAAATGAGACACACCTCAGGCCGATCC | 5550
70 | CAGCTGCAGGCCTGGGTGTACGGAGCCCGGAACAGG | 567
71 | GCCCACTTCCTGCCGTAAGAGAAATCCACTAACACA | 33800
72 | GACCACTTCCTTTCTGTGTTTTGGGGTTTCACAACT | 11900
73 | TTTCTGATTGTAGTTTCAAATTATTTCCTGTGTTGG | 1770
74 | TCTTGTTTCTTCCGTTACCGGAGCGCGGCCACGTGA | 2590
75 | GACGGCCGCTTTTGGCGCGGGACTTCCTGCCTGGCC | 3070

Row | Sequence | ETS1 binding intensity
76 | GCGGAGGGAAGCGGAAATACTTGCAGTGGGGGCGAC | 3700
77 | TGGATAGTGGGACACCTCAACAGGATGTTAGTGAGG | 858
78 | GATGAGGGCTTGCGCGCAAACAGCCCGGAAATGAGG | 1010
79 | CACTTCCGGGTCGTCAGCTCAGTTCTGCTGTTTCTG | 26000
80 | CCAGAGGGCGGAAGTGGGAGCTGCGACGGCGCTCCC | 7030
81 | GAGAAAGCAGCGCCCCAGCGCGCCTTCCGCCACGCC | 328
82 | CACTCCCCTCCCGAGGTCACACTTCCGGCGGCCACC | 7960
83 | CTGTCGTGACCCGGCAGGAGTAGCGTCGGAAGCAAT | 403
84 | ACGCGCGCGGGGGAGGTGGCTTCTTCCGGCCGGGCC | 1860
85 | CAGCCAGCGCACCTCCTCCTCAGCTTCCTCTGGTGC | 620
86 | GACTTCCTGTTGAAGATTGGCCTCTTCGGTAGCACA | 44600
87 | CTCCGCTGTCCCCTGCAGGCACCGAGGGCGGAACCA | 347
88 | CCGTACTTCCGCTTTACTCAGATTTTGGACCTCGGG | 30200
89 | CCGCCCACTTCCGTGTGGCCGCCGATTGGTCTTGCC | 7350
90 | TTCTGCTACATCCTGCCCACTCCCTGTGACTTCCAC | 9350
91 | CTAGCCACCTCGGCCCCACCCTCTTCCGGCCTCAGC | 1820
92 | CGTACGCGCACTTCCGGTCTTTGTGACTTGCAGCTC | 38700
93 | CGCCGAACTTCCGGCAGTAAATTCCGTGGATTCCCG | 27100
94 | GGCACTTCCGGTCCTGACCTGAAGCGCTCACCGTCA | 55000
95 | TGGGGCTCTTCCTGCTTATGTGAGCACAGCACCTTG | 4750
96 | GGATTTTGGGGTAGCGAACCCCGGGGCCGGAAGCAG | 1080
97 | GGACCGGAAGTTAAGGCGTTCGCGGCGTGTGATAAG | 22900
98 | GTGACGTGGCTGTAGGTCTCATTTCCTGCACGGCCT | 2060
99 | TCCCAGTTTATGGGAAGGGTTGAGGGAAGTGAGGGG | 531
100 | TTGTGGACGCGGATTTGGGGGCGGGTATCCGGGCCT | 564

Row | Sequence | ETS1 binding intensity
101 | AGGGGCAGAGCACAGCACCACCGGAAGTAGGGCTCA | 9450
102 | TCCCGCTTCGGCCAACAGCCGGGCCACTTCCGGGGC | 2910
103 | TTTATCCTTATTTCCTGGCTTCGCCTACAAGCACAG | 5090
104 | CTCGGCCAACGCGTGCTCCACTCGGAAGTGGTGCCG | 457
105 | GCCCCGGAAGCTCCTTAAGGAGGACCGTGTGAGTTT | 1880
106 | TGCTTCCCGTCCGTGTCGCGGCCCTGGGGTTGGCGG | 8550
107 | AGCACCAGTGTTGTCTCTGCTTCCGGTCCTTATGGT | 7490
108 | CAACAACCGGAAGTGGGGCGGGCCGTAGTACCCGCC | 35100
109 | GCCACTTCCGGTCACTCCCCTCAGCGGCCTCGCGCT | 39600
110 | CAGCCGACTTCCGGGGTGGGGCTTGCTGCCGCTGAG | 19300
111 | TATTTCCTGTGCACAGAAGCAGCTGGGCCGAAGAGT | 34400
112 | AGCTTTTCTGAGAGCGCGGGCAGGATGTGACCTCCC | 675
113 | ACTCACTTCCGTTTAGCTTATCAACTACCAAGAGAC | 35500
114 | CTCCCACATCCGAAGCGGCGCAACTCACAACAGCCT | 1140
115 | GCCCTACCCAGCGGCGGCCGGACGCTTCGGCGCAGG | 435
116 | CTTAGCGGAAGAGGCGTGACCCAGGCGTACCCCAGG | 1380
117 | TGGCGGGAGAACTTCCCCCTGTGCGCTCGCGACGTG | 775
118 | ACTTGGCAGTTCCGGGTCCGCGCCCCAGCGCGCCAC | 2630
119 | CAACTCCGGCGCCCTCAGGCCACTTCCGCCTATGTA | 4590
120 | GCAGCTTCCGCGGCCCCCGCCCGGCCTGCAGCGCCA | 2350
121 | GTAGGGCCGGACGGCAGGCTCCGGGATAGCGCCACG | 416
122 | AACCTCCGACTTCCGGCCGCGCAGCGGAGGGCTGAG | 32100
123 | CTGCTTGAGGGTGGAGGGGAGCTTCCGAAGGAGGCC | 536
124 | CTGGGGTCGGGGCGAGGGAGCTGCCGGGGAAGTGAG | 513
125 | ACCAACCGGAAGTGATCGTGTCGTGGCCGAAGGAGG | 32300
